# Bioassay records: PubChem BioAssay, National Center for Advancing Translational Sciences (NCATS)
# FLuc inh: inhibitors of firefly (Photinus pyralis) luciferase | P08659 | purified P. pyralis luciferase, luminescence, biochemical | Potency, µM (doses to about 115 µM), actives largely listed as inhibitors | 76,000 compounds, 2.5% hits; further: nearly all actives have a fitted effect of over 65% in size
# Target sequence (P08659 whole entry, looked up): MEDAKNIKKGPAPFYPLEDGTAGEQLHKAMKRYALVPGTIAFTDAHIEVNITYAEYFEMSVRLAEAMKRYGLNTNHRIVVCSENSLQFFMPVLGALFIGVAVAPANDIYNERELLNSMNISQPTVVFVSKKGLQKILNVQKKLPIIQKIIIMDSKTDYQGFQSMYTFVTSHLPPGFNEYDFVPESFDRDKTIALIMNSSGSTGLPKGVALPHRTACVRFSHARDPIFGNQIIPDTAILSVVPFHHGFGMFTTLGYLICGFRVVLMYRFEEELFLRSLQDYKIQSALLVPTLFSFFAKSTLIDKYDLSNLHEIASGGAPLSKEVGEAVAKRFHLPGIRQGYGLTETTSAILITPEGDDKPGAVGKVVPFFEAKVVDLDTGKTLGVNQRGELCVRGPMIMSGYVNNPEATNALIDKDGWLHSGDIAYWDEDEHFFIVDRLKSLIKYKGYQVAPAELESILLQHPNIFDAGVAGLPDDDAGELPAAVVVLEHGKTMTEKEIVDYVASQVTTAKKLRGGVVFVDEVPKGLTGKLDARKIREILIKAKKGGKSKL
#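 Purified 10nM P. pyralis luciferase with 10uM D-luciferin and 10uM ATP in 50mM Tris acetate pH 7.5, 10mM Mg acetate, 0.01% Tween-20, 0.05% BSA. qHTS titration; luminescence read by CCD imager.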
# hNpr1 antagonist: antagonists of human natriuretic peptide receptor Npr1 | P16066 | HEK293 hNpr1 GloSensor cGMP, ANP-stimulated luminescence | Potency, µM (highest dose often 46.3 µM), without a hit: at the highest dose activity change, negative = inhibition, usual class: inhibitors | 76,000 compounds, 1.6% hits | AID 1347048; calls by dose curve; further: nearly all actives have a fitted effect of over 60% in size
#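 HEK293 cells stably expressing human Npr1 and cGMP GloSensor pGS-40F, loaded 2 h with 2% GloSensor reagent, given compound 30 min at room temperature. Luminescence read before and 20 min after 0.1 nM hNppA.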
# HEK293 viab: reduces viability of HEK-293 SNCA reporter cells. HEK-293-SNCA-luc viability, GF-AFC fluorescence, 24 h. Potency, µM (top dose mostly 57.1 µM), for the others: at the top dose activity change, negative = cytotoxicity, actives largely listed as cytotoxic. 150,000 compounds, 0.12% hits. AID 1671193;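 further: 0% = DMSO-treated cells and -100% = medium-only wells without cells; nearly all actives have a fitted effect of over 30% in size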
#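 Cytotoxicity counterscreen: after 24 h compound treatment of genome-edited SNCA-luciferase HEK-293 cells, live-cell protease substrate GF-AFC read by fluorescence after 30 min; activity scaled between DMSO (0%) and medium-only (-100%), curves Hill-fitted.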
# HEK293 tox: kills HEK 293 cells. HEK 293 viability, ATP luminescence (CellTiter-Glo), 48-72 h. Potency, µM (titrated, usually from 115 µM), for inactives: top-dose activity change, negative = cytotoxicity, hits mostly inhibitors. 94,000 compounds, 6.6% hits. AID 1345083; further: nearly all actives have a fitted effect of over 60% in size
#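 Cells seeded first (HEK 293, 250 cells/well), then compound added by pintool. Incubation ran 48 or 72 hr at 37 degree Celsius. CellTiter-Glo was added and luminescence imaged after 10 min at room temperature.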
# 3T3 cytotox: kills NIH 3T3 cells. AID 1345082. Potency, µM (titrated, usually from 96.7 µM), inactives show at the top dose activity change, negative = cytotoxicity, most hits filed as inhibitors. NIH 3T3 viability, CellTiter-Glo ATP luminescence, 48-72 h. 94,000 compounds, 4.3% hits; further: nearly all actives have a fitted effect of over 55% in size
#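 NIH 3T3 cells at 400 cells/well received 23 nL of compound by pintool and were incubated 48 or 72 h at 37 °C. Viability was read as ATP-coupled CellTiter-Glo luminescence.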
# SNCA expr inh: SNCA gene expression inhibition; HEK-293 SNCA-luciferase knock-in, luminescence, 24 h; Potency, µM (top dose mostly 57.2 µM), inactives show at the top dose activity change, negative = inhibition, usual class: inhibitors; 140,000 compounds, 0.17% hits;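 further: plate controls were DMSO cells for no effect and cell-free wells for full effect; nearly all actives have a fitted effect of over 45% in size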
# An asterisk follows results filed as active; i = inactive; ? = inconclusive; · = no result shown; [ ] = remark or other dose. Compounds with a hit are over-represented: about 7.2% of the library has one in this group of screens. Unless noted, the call rests on the fitted dose curve; in most records, active means well fitted curve in the direction sought with a large enough effect; inconclusive means small, poorly fitted or top-dose-only effect, or another doubt; inactive means no such curve, though single readings can be large; an effect the other way counts as inactive or inconclusive. Unless noted, on the % scale 0 is the no-effect control and ±100 the full control effect; potency means the concentration at half of the fitted maximal effect.
SMILES,FLuc inh,hNpr1 antagonist,HEK293 viab,HEK293 tox,3T3 cytotox,SNCA expr inh
COc1ccccc1-c1ccc(C(=O)N2CCC(C(=O)NCc3ccccc3)CC2)cc1,·,·,3%[12.5 µM],?,?,5%
COC(=O)[C@@H]1Cc2c([nH]c3ccccc23)[C@H]2C[C@@H](NC(C)C)C[C@@H](c3ccccc3)N21,?,-15%[70.6 µM],?,35µM*,40µM*,-17%[87.6 µM]
CC(=O)Nc1ccc(CN2CCc3nc(C(C)C)nc(-c4ccc(Cl)cc4)c3CC2)cc1,·,·,-5%,?,-27%,-2%
Cc1ccc(NC(=O)N2CCC(CCNC(=O)c3sccc3C)CC2)cc1,?,-4%,5%,-24%,-28%,71%
COc1ccccc1C(=O)N1CCC2(CC1)OC(=O)N(Cc1csc(C)n1)C2(C)c1ccccc1 (configuration not stated),i,-1%,-4%,-7%,?,-1%
COc1ccccc1-c1cccc(CN2CCCC(C(=O)NCC(F)F)C2)c1 (configuration not stated),·,·,?,40µM*,?,-12%
Cc1cc(OCCN(C)C)c(C)c2c1CC[C@@H]([C@H](C)C(=O)NCc1ccccc1)C2,i,-7%[70.6 µM],-10%[87.6 µM],50µM*,56µM*,-20%[87.6 µM]
CC(C)CNc1ccc2c(n1)C(C)(C(=O)NC1CC1)CN(Cc1ccccc1)C2 (configuration not stated),i,-14%[70.6 µM],?,63µM*,?,?
Oc1ccccc1-c1cc(-c2cccnc2)c2cncn2c1,i,-22%[70.6 µM],-22%[87.6 µM],100µM*,?,?
CCN1C(=O)C2CC3(CCN(C(=O)Nc4ccccc4F)CC3)CN2C1=O (configuration not stated),·,·,15%,3%,-13%,-4%
Cc1ccc(Cn2c(C3CCN(C(=O)c4ccc(C(C)(C)C)cc4)CC3)n[nH]c2=O)cc1,i,?,-7%,25µM*,28µM*,-19%
CC1=C(C(=O)NC(C)(C)C)C(c2ccc(Cl)cc2)N2C(CC(=O)N3CCCC3)=CSC2=N1 (configuration not stated),i,-17%,-25%,?,45µM*,?
COCCN1CCN(C[C@@H]2C=C(C)[C@H](Cc3nnc(-c4ccc(N(C)C)cc4)o3)C[C@H]2C(C)C)CC1,i,2%,?,32µM*,?,-14%
CCN(CCNC(=O)Nc1ccccc1Br)c1cccc(C)c1,·,·,-8%,·,·,·
Cc1nc2c(c(-c3ccc(O)cc3)n1)CN(Cc1ccccc1OC(F)(F)F)CC2,i,-6%,3%,?,?,?
CCN1C(=O)CCC2(C(=O)NCCN(C)C3CCCCC3)CCCC=C12 (configuration not stated),i,-3%,-6%,45µM*,?,-23%
CC(=O)Nc1ccc(C(=O)N2CCCN(c3cc(-c4ccc(Cl)cc4)[nH]n3)CC2)cc1,i,-29%,-5%,?,-24%,3%
c1csc(CN2CCC(Oc3ccccc3-c3nc(-c4cnccn4)no3)C2)c1 (configuration not stated),i,-13%,?,?,?,-17%
COCCN1CCNc2nc(COc3ccc(C(C)C)cc3)n(Cc3ccccc3)c2C1=O,i,0%,-9%,63µM*,?,-24%
CC1(C)[C@H](Cc2cc(COc3ccccc3)on2)C[C@@H]1NC(=O)COc1ccccc1,i,?,-20%[87.6 µM],50µM*,63µM*,-23%[87.6 µM]
COC(=O)N1CCCC(C(=O)N2CCC(c3nc4ccncc4[nH]3)C2)C1 (configuration not stated),·,·,7%,-2%,-9%,6%
COc1ccc(NC(=O)c2ccc3c(c2)OCCN(Cc2ncccn2)C3)c(F)c1,i,3%[70.6 µM],-5%[87.6 µM],?,-3%[138 µM],-2%[87.6 µM]
Cc1ccc(OCCC2CCN(C(=O)CC(F)(F)F)C2)cc1 (configuration not stated),i,1%,7%,?,-26%,11%
Cc1ccccc1-c1cccc(CCOc2cnc3c(ccn3CC(=O)O)c2)c1,i,0%[70.6 µM],5%[87.6 µM],?,-14%[138 µM],-8%[87.6 µM]
O=C(c1ccc(-c2cccs2)cc1)N1CCC(N[S+](=O)([O-])c2ccccc2)CC1,·,·,-1%[12.5 µM],45µM*,?,-4%
SMILES,FLuc inh,hNpr1 antagonist,HEK293 viab,HEK293 tox,3T3 cytotox,SNCA expr inh
O=C1NCCC[C@@H]1NC(=O)[C@H]1CN(C(=O)c2cccc(F)c2)CCN1S(=O)(=O)c1ccc(F)cc1,i,3%,-5%,i,i,7%
Cc1noc(C)c1CC(=O)NCCc1noc(-c2cccnc2)n1,i,0%,-6%[12.5 µM],-4%,i,-4%
COc1ccc2[nH]c3c(c2c1)CCNC31CCN(C(=O)c2ccc(C)nc2)CC1,i,1%,-14%[12.5 µM],79µM*,-11%,-16%
COc1ccc(-c2cc(-c3c(C)noc3C)c3cncn3c2)cc1,i,-3%[70.6 µM],-11%[87.6 µM],?,?,-13%[87.6 µM]
CNC(=O)[C@@H]1CN(Cc2ccc(Br)o2)C[C@H]1c1nc(COC)no1,i,3%,-3%,i,1%,?
CN1c2cc(C(=O)Nc3cccc(Br)c3)ccc2C(=O)N2CCCCC21 (configuration not stated),?,0%,?,35µM*,?,-7%
Cn1c2c(c3ccccc31)CN(C(=O)Nc1ccccc1F)CC2,?,-3%,-2%,45µM*,35µM*,48%
c1cnc2nc(-c3c[nH]c4ncccc34)[nH]c2c1,89µM*,12%[70.6 µM],-29%[87.6 µM],?,?,55%[87.6 µM]
CCc1nc(C)ccc1OCC(=O)N1CCCn2nc(C(C)O)cc2C1 (configuration not stated),i,4%,-11%,-5%,i,-20%
NC(=O)Cn1ccc2cc(OCC3CCN(c4cc(NC5CC5)ncn4)CC3)cnc21,?,18µM*,-20%[87.6 µM],25µM*,?,-27%[87.6 µM]
COc1ccc(-c2cnc(NC(=O)Cc3ccc(F)cc3)c3c2CCO3)cn1,i,-12%[70.6 µM],6%[87.6 µM],?,?,48%[87.6 µM]
COc1ccc(S(=O)(=O)N2CCOC[C@H](Oc3ccc(C(F)(F)F)cn3)C2)cc1,i,?,-5%[87.6 µM],100µM*,?,-25%[87.6 µM]
O=C(NCc1nnc2ccc(-c3ccc(Cl)cc3)nn12)c1cc(F)ccc1Cl,i,-16%,3%,-4%,-10%,-6%
O=C(NC1CCCN(c2cc(-c3ccc(F)cc3)[nH]n2)C1)c1ccccc1 (configuration not stated),?,-13%,?,?,?,42%
Cc1csc(NC(=O)[C@@H]2C[C@H](c3cccc(C(F)(F)F)c3)N(Cc3cnn(C)c3)C2)n1,i,-13%,-7%,?,28µM*,-25%
COCC(=O)N[C@@H]1CN(Cc2ccccc2F)C[C@H]1CO,i,-6%,4%,i,-14%,-5%
COc1cccc(CN2CCCC(Cc3ncc(C)n3Cc3ccccc3)C2)c1OC (configuration not stated),i,-23%,-12%,50µM*,?,-21%
O=C1N(Cc2ccc(F)cc2)C[C@H]2CN(Cc3cnc4ccccc4c3)CCN12,i,?,-7%[87.6 µM],?,71µM*,-26%[87.6 µM]
